# From PMC11062922 (Nature Chemical Biology, 2023)
# Like-named read-outs stand apart in the source and are kept apart here.
# What was measured:
# Parameters in all cases: species or system human, MV4-11 + K-562 + COLO205 + SK-N-BE2 + OVCAR-8
# ACVR1B = conditions: read-out: apparent Kd, n = 1
# ADCK3 = conditions: read-out: apparent Kd; compound concentrations:100 nM and 1000 nM (sheet 'Samples'); n = 1
# NQO2 = conditions: read-out: apparent Kd; compound concentrations:100 nM and 1000 nM (sheet 'Samples'); n = 1
# TGFBR1 = conditions: read-out: apparent Kd, n = 1
# AKT3 = conditions: read-out: apparent Kd; compound concentrations: 100 nM and 1000 nM (sheet 'Samples'), CATDS: 5.7187277937225903E-2; n = 1
# CIT = conditions: read-out: apparent Kd; compound concentrations: 100 nM and 1000 nM (sheet 'Samples'), CATDS: 5.03714140810754E-2; n = 1
# CSNK1A1 = conditions: read-out: apparent Kd, compound concentrations: 100 nM and 1000 nM (sheet 'Samples'), n = 1
# CSNK1D = conditions: read-out: apparent Kd, compound concentrations: 100 nM and 1000 nM (sheet 'Samples'), n = 1
# CSNK1E = conditions: read-out: apparent Kd, compound concentrations: 100 nM and 1000 nM (sheet 'Samples'), n = 1
# MAPK10 = conditions: read-out: apparent Kd; compound concentrations: 100 nM and 1000 nM (sheet 'Samples'), CATDS: 8.4251059270540496E-2; n = 1
# MAPK14 = conditions: read-out: apparent Kd, compound concentrations: 100 nM and 1000 nM (sheet 'Samples'), n = 1
# MAPK9 = conditions: read-out: apparent Kd; compound concentrations: 100 nM and 1000 nM (sheet 'Samples'), CATDS: 7.1166451805227196E-2; n = 1
# MAPKAPK2 = conditions: read-out: apparent Kd; compound concentrations: 100 nM and 1000 nM (sheet 'Samples'), CATDS: 7.7439810634818695E-2; n = 1
# MYLK3 = conditions: read-out: apparent Kd; compound concentrations: 100 nM and 1000 nM (sheet 'Samples'), CATDS: 7.2718608613227403E-2; n = 1
# RIPK2 = conditions: read-out: apparent Kd; compound concentrations: 100 nM and 1000 nM (sheet 'Samples'), CATDS: 6.8187313119451795E-2; n = 1
# ADRBK1 = conditions: read-out: apparent Kd; compound concentrations: 100 nM and 1000 nM (sheet 'Samples'), CATDS: 5.42741985746545E-2; n = 1
# AKT1 = conditions: read-out: apparent Kd; compound concentrations: 100 nM and 1000 nM (sheet 'Samples'), CATDS: 5.4273018110040303E-2; n = 1
# AKT2 = conditions: read-out: apparent Kd; compound concentrations: 100 nM and 1000 nM (sheet 'Samples'), CATDS: 6.3448544870815707E-2; n = 1
# CDK17 = conditions: read-out: apparent Kd; compound concentrations: 100 nM and 1000 nM (sheet 'Samples'), CATDS: 4.6046417847887898E-2; n = 1
# CDK6 = conditions: read-out: apparent Kd; compound concentrations: 100 nM and 1000 nM (sheet 'Samples'), CATDS: 4.5600576408269602E-2; n = 1
# LIMK1 = conditions: read-out: apparent Kd; compound concentrations: 100 nM and 1000 nM (sheet 'Samples'), CATDS: 4.6691533927662399E-2; n = 1
# MAP2K1 = conditions: read-out: apparent Kd; compound concentrations: 100 nM and 1000 nM (sheet 'Samples'), CATDS: 5.0029485958775197E-2; n = 1
# MAP2K2 = conditions: read-out: apparent Kd; compound concentrations: 100 nM and 1000 nM (sheet 'Samples'), CATDS: 5.0543278096989601E-2; n = 1
# NCL = conditions: read-out: apparent Kd; compound concentrations: 100 nM and 1000 nM (sheet 'Samples'), CATDS: 4.2837987158590003E-2; n = 1
# NQO1 = conditions: read-out: apparent Kd; compound concentrations: 100 nM and 1000 nM (sheet 'Samples'), CATDS: 5.1571181916601101E-2; n = 1
# PHKG2 = conditions: read-out: apparent Kd; compound concentrations: 100 nM and 1000 nM (sheet 'Samples'), CATDS: 4.0833835587176903E-2; n = 1
# PIM2 = conditions: read-out: apparent Kd; compound concentrations: 100 nM and 1000 nM (sheet 'Samples'), CATDS: 5.4197855398822901E-2; n = 1
# PIP4K2C = conditions: read-out: apparent Kd; compound concentrations: 100 nM and 1000 nM (sheet 'Samples'), CATDS: 6.0471713091723403E-2; n = 1
# PRKAG1 = conditions: read-out: apparent Kd; compound concentrations: 100 nM and 1000 nM (sheet 'Samples'), CATDS: 6.5107573303195193E-2; n = 1
# PYGL = conditions: read-out: apparent Kd; compound concentrations: 100 nM and 1000 nM (sheet 'Samples'), CATDS: 4.9538207783530498E-2; n = 1
# VDAC3 = conditions: read-out: apparent Kd; compound concentrations: 100 nM and 1000 nM (sheet 'Samples'), CATDS: 4.4574473592348701E-2; n = 1
# YES1 = conditions: read-out: apparent Kd; compound concentrations: 100 nM and 1000 nM (sheet 'Samples'), CATDS: 6.4280508089749694E-2; n = 1
# ZAK = conditions: read-out: apparent Kd; compound concentrations: 100 nM and 1000 nM (sheet 'Samples'), CATDS: 3.9848277554837802E-2; n = 1
# [1] = compound concentrations:100 nM and 1000 nM (sheet 'Samples')
compound,measurement,setting,value
N#Cc1ccc(-c2cc(-c3c[nH]nc3-c3ccccn3)ccn2)cc1 [GW693028X],potency estimated from few doses,ACVR1B; [1],872 nM
same,potency estimated from few doses,ADCK3,671 nM
same,potency estimated from few doses,NQO2,773 nM
same,potency estimated from few doses,TGFBR1; [1],263 nM
COc1ccc2cc(-c3c(-c4ccncc4)nc(-c4ccc(S(C)(=O)=O)cc4C)n3C)ccc2c1 [SB-633825],potency estimated from few doses,ACVR1B; [1],686 nM
same,potency estimated from few doses,ADCK3,803 nM
Nc1nccc(-c2c(-c3ccc(F)cc3)ncn2CCCN2CCOCC2)n1 [SB-216385],potency estimated from few doses,"ACVR1B; compound concentrations: 100 nM and 1000 nM (sheet 'Samples'), CATDS: 6.1592389938983201E-2",1120 nM
same,potency estimated from few doses,AKT3,1440 nM
same,potency estimated from few doses,CIT,2400 nM
same,potency estimated from few doses,CSNK1A1; CATDS: 7.2342208976373404E-2,712 nM
same,potency estimated from few doses,CSNK1D; CATDS: 0.22591064083460399,86.6 nM
same,potency estimated from few doses,CSNK1E; CATDS: 0.181188642263544,120 nM
same,potency estimated from few doses,MAPK10,493 nM
same,potency estimated from few doses,MAPK14; CATDS: 0.16940162518750301,134 nM
same,potency estimated from few doses,MAPK9,743 nM
same,potency estimated from few doses,MAPKAPK2,601 nM
same,potency estimated from few doses,MYLK3,703 nM
same,potency estimated from few doses,RIPK2,834 nM
same,potency estimated from few doses,"TGFBR1; compound concentrations: 100 nM and 1000 nM (sheet 'Samples'), CATDS: 5.4047908089072998E-2",1770 nM
CN(C)CCCNc1nccc(-c2c(-c3ccc(F)cc3)nn3cc(C(F)(F)F)ccc23)n1.CS(=O)(=O)O [GW618013A],potency estimated from few doses,"ACVR1B; compound concentrations: 100 nM and 1000 nM (sheet 'Samples'), CATDS: 0.30191803443786602",849 nM
same,potency estimated from few doses,CSNK1D; CATDS: 0.30648491159914698,827 nM
same,potency estimated from few doses,CSNK1E; CATDS: 0.19201098088976601,2340 nM
same,potency estimated from few doses,MAPK14; CATDS: 0.23713518302070899,1370 nM
Cc1nnc(-c2ccc(C)c(-c3ccc(C(=O)Nc4cccc(C#N)c4)cc3)c2)o1 [GW607117X],potency estimated from few doses,"ACVR1B; compound concentrations: 100 nM and 1000 nM (sheet 'Samples'), CATDS: 5.7242163764382799E-2",1170 nM
same,potency estimated from few doses,ADRBK1,1290 nM
same,potency estimated from few doses,AKT1,1290 nM
same,potency estimated from few doses,AKT2,976 nM
same,potency estimated from few doses,CDK17,1810 nM
same,potency estimated from few doses,CDK6,1850 nM
same,potency estimated from few doses,CSNK1A1; CATDS: 4.1256570238539701E-2,2360 nM
same,potency estimated from few doses,LIMK1,1750 nM
same,potency estimated from few doses,MAP2K1,1510 nM
same,potency estimated from few doses,MAP2K2,1480 nM
same,potency estimated from few doses,NCL,2140 nM
same,potency estimated from few doses,NQO1,1420 nM
same,potency estimated from few doses,PHKG2,2420 nM
same,potency estimated from few doses,PIM2,1290 nM
same,potency estimated from few doses,PIP4K2C,1060 nM
same,potency estimated from few doses,PRKAG1,935 nM
same,potency estimated from few doses,PYGL,1550 nM
same,potency estimated from few doses,VDAC3,1950 nM
same,potency estimated from few doses,YES1,955 nM
same,potency estimated from few doses,ZAK,2580 nM
